Source: paper PMC5540273 (PLoS ONE, 2017)

What was measured:
Conditions in all cases: concentration: 1 μM, replicates: in singlicate; n = 1
[1] = system: TTK
[2] = system: TXK
[3] = system: TYK2(JH1domain-catalytic)
[4] = system: TYK2(JH2domain-pseudokinase)
[5] = system: TYRO3
[6] = system: ULK1
[7] = system: ULK2
[8] = system: ULK3
[9] = system: T1, VEGFR2
T1 construct: gene KDR

[10] = system: T2, VPS34
T2 construct: gene PIK3C3

[11] = system: VRK2
[12] = system: WEE1
[13] = system: WEE2
[14] = system: WNK1
[15] = system: WNK2
[16] = system: WNK3
[17] = system: WNK4
[18] = system: T3, YANK1
T3 construct: gene STK32A

[19] = system: T4, YANK2
T4 construct: gene STK32B

[20] = system: T5, YANK3
T5 construct: gene STK32C
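Note: KINOMEscan kinase panel screen.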

Row | Structure (SMILES) | %Inh [1] | %Inh [2] | %Inh [3] | %Inh [4] | %Inh [5] | %Inh [6] | %Inh [7] | %Inh [8] | %Inh [9] | %Inh [10] | %Inh [11] | %Inh [12] | %Inh [13] | %Inh [14] | %Inh [15] | %Inh [16] | %Inh [17] | %Inh [18] | %Inh [19] | %Inh [20]
1 | Cc1cccc(-c2nc(Nc3ccc4[nH]ncc4c3)c3ccccc3n2)n1 [GW857175] | 3% | 0% | 11% | 36% | 0% | 12% | 8% | 18% | 23% | 0% | 0% | 4% | 0% | 0% | 51% | 40% | 50% | 17% | 0% | 59%
2 | COc1ccccc1-c1ccc2c(NC(=O)C3CC3)n[nH]c2n1 [SB-711239] | 21% | 0% | 0% | 18% | 0% | 63% | 0% | 100% | 0% | 15% | 21% | 8% | 5% | 7% | 0% | 37% | 0% | 15% | 0% | 20%
3 | Nc1ncnc2[nH]c(-c3ccccc3)nc12 [AH5015] | 0% | 34% | 38% | 99.3% | 0% | 33% | 5% | 20% | 0% | 0% | 30% | 0% | 0% | 10% | 9% | 13% | 19% | 98% | 4% | 9%
4 | Cc1ccc(C(=O)Nc2ccc(Nc3ccnc4cc(-c5ccccn5)ccc34)cc2O)cc1.Cl [GW440146] | 0% | 5% | 28% | 19% | 0% | 0% | 0% | 3% | 13% | 0% | 0% | 39% | 0% | 10% | 8% | 36% | 39% | 0% | 14% | 30%
5 | Nc1nc(-c2nccs2)c(-c2ccnc3ccccc23)s1 [GW693542] | 14% | 5% | 0% | 9% | 18% | 8% | 0% | 0% | 0% | 0% | 0% | 22% | 9% | 20% | 28% | 35% | 28% | 9% | 3% | 0%
6 | Fc1cc(Cl)ccc1Nc1ccnc2cc(I)ccc12 [GW551191] | 0% | 28% | 13% | 16% | 18% | 3% | 0% | 0% | 6% | 2% | 0% | 8% | 0% | 3% | 11% | 29% | 16% | 16% | 11% | 20%
7 | Cc1c(O)cccc1Nc1ccnc2ccc(C(F)(F)F)cc12.Cl [GW466413] | 0% | 25% | 9% | 14% | 3% | 2% | 0% | 0% | 0% | 0% | 26% | 0% | 0% | 23% | 17% | 21% | 1% | 0% | 10% | 15%
8 | O=C(Nc1ccccc1)Nc1cccc(Oc2ccc3nccn3n2)c1 | 0% | 0% | 14% | 1% | 11% | 0% | 0% | 0% |  | 0% | 0% | 0% | 41% | 0% | 0% | 0% | 17% | 0% | 29% | 0%
9 | O=C(O)COc1ncnc2cc(-c3ccc4[nH]ncc4c3)sc12 | 0% | 14% | 29% | 55% | 0% | 43% | 26% | 33% | 36% | 27% | 8% | 0% | 6% | 7% | 32% | 1% | 23% | 12% | 4% | 14%
10 | Cc1cc(-c2ccc3c(c2)CC[C@@H](N[C@@H](C)c2ccccc2)C3)cnc1N.Cl [GW412617] | 0% | 16% | 24% | 6% | 17% | 19% | 8% | 16% | 1% | 68% | 0% | 18% | 11% | 0% | 0% | 7% | 0% | 2% | 4% | 33%
11 | Cc1ccccc1-n1cnc2c(N)ncnc21 [SKF-97510] | 0% | 0% | 0% | 0% | 25% | 0% | 0% | 0% | 0% | 0% | 0% | 1% | 0% | 0% | 0% | 0% | 0% | 0% | 0% | 0%
